# PubChem BioAssay (Tox21)
# The source made the active and inactive calls. Entries that show only a call come without a potency. Unless noted, the call rests on the fitted dose curve; in most records, active means well fitted curve in the direction sought with a large enough effect in the repeat runs; inconclusive means weak or mixed curves; inactive means no such curve, though single readings can be large; an effect the other way counts as inactive or inconclusive.
# Assays:
# [1] = qHTS assay for small molecules that induce genotoxicity in human embryonic kidney cells expressing luciferase-tagged ATAD5 (AID 651632); further: nearly all actives have a fitted effect of over 15% in size
# In short: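 Quantitative HTS in HEK293T expressing luciferase-tagged ATAD5, whose levels rise upon DNA damage. Exposure ran 16 hr at 37C and 5% CO2, with luminescence read 30 min after Amplite addition at room temperature.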
# [2] = qHTS assay for small molecules that induce genotoxicity in human embryonic kidney cells expressing luciferase-tagged ATAD5 - cell viability (AID 651634; calls by dose curve; further: nearly all actives have a fitted effect of over 25% in size; further: potency means the concentration at half of the fitted maximal effect)
# In short: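 After 15.5 hr incubation with compound at 37C, 5% CO2, HEK293T ATAD5-luciferase cells received CellTiter-Fluor reagent; fluorescence intensity was quantified following 30 min at 37C.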
# [3] = qHTS assay to test for compound auto fluorescence at 535 nm (green) in HepG2 cells (AID 720675)
# [4] = qHTS assay to test for compound auto fluorescence at 460 nm (blue) in HEK293 cells (AID 720678)
# In short: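 Intrinsic compound fluorescence is recorded in live HEK293 cultures after overnight incubation at 37C, 5% CO2, using excitation 405 nm and emission 460 nm. Values are referenced to triamterene.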
# [5] = qHTS assay to test for compound auto fluorescence at 590 nm (red) in HEK293 cells (AID 720679)
# In short: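 Red autofluorescence, HEK293 cells: 2,000 cells/well; attach 4-5 hr 37C; add 23 nL cpd or DMSO; incubate o/n 37C 5% CO2; read Ex540/Em590; Rose Bengal sodium reference.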
# [6] = qHTS assay to test for compound auto fluorescence at 535 nm (green) in HEK293 cells (AID 720680)
# [7] = qHTS assay to test for compound auto fluorescence at 460 nm (blue) in HEK293 cell free culture (AID 720681)
# In short: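 Test compounds were pinned into cell-free culture medium (DMEM with 10% FBS) and fluorescence was read directly at Ex/Em 405/460 nm. Signals were expressed as fluorescence equivalents of triamterene, with DMSO vehicle as control.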
# [8] = qHTS assay to test for compound auto fluorescence at 535 nm (green) in HEK293 cell free culture (AID 720682)
# In short: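 Using fluorescein as calibrant, autofluorescence was quantified at 485/535 nm in cell-free DMEM containing 10% FBS after pintool addition of compound or vehicle.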
# [9] = qHTS assay to test for compound auto fluorescence at 590 nm (red) in HEK293 cell free culture (AID 720683)
# In short: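 Tox21 10K library compounds were pinned into cell-free DMEM with 10% FBS and fluorescence was read at excitation 540 nm. Activity is expressed as Rose Bengal sodium equivalency.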
# [10] = qHTS assay to test for compound auto fluorescence at 590 nm (red) in HepG2 cell free culture (AID 720684)
# In short: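 Readout: intrinsic compound fluorescence at 590 nm emission after 540 nm excitation, scaled to Rose Bengal sodium. Matrix was cell-free MEM with 10% FBS; DMSO vehicle wells served as control.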
# [11] = qHTS assay to test for compound auto fluorescence at 460 nm (blue) in HepG2 cell free culture (AID 720685)
# In short: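 Cell-free plates of MEM plus 10% FBS received 23 nL compound or DMSO vehicle; blue-channel (405/460 nm) intensity scored against triamterene as reference fluorophore.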
# [12] = qHTS assay to test for compound auto fluorescence at 535 nm (green) in HepG2 cell free culture (AID 720686)
# [13] = qHTS assay to test for compound auto fluorescence at 460 nm (blue) in HepG2 cells (AID 720687)
# In short: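 Cells (2,000/well in MEM with 10% FBS) attached overnight at 37 C, then were exposed to compound or DMSO for 1 hr at 37 C, 5% CO2. Fluorescence read at Ex/Em 405/460 nm, expressed as triamterene-equivalent signal.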
# [14] = molecular target: Glucocorticoid receptor (Homo sapiens) (UniProt P04150); experiment: qHTS assay to identify small molecule agonists of the glucocorticoid receptor (GR) signaling pathway (AID 720691; active means well fitted activation curve with a large enough effect in the signal ratio in the repeat runs, not every such curve was filed as active; inconclusive means weak or mixed curves, or effect the other way; inactive means no such curve, though single readings can be large or run the other way; the % refers to the signal ratio)
# In short: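 Cells: GR-bla HeLa, endogenous GR with stably integrated GRE-beta-lactamase reporter. Treatment 18 h, 37 C, compounds delivered in DMSO. Detection via LiveBLAzer B/G FRET substrate, 2 h RT, fluorescence intensity.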
# [15] = molecular target: Glucocorticoid receptor (Homo sapiens) (UniProt P04150); experiment: qHTS assay to identify small molecule antagonists of the glucocorticoid receptor (GR) signaling pathway (AID 720692; active means well fitted inhibition curve with a large enough effect in the signal ratio in the repeat runs, not every such curve was filed as active; inconclusive means weak or mixed curves, or effect the other way; inactive means no such curve, though single readings can be large or run the other way; the % refers to the signal ratio; further: potency means the concentration at half of the fitted maximal effect)
# In short: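 Quantitative HTS in antagonist format: HeLa cells expressing endogenous GR and a stably integrated GRE-bla reporter, stimulated with 5 nM dexamethasone (final) alongside test compounds for 18 h.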
# [16] = qHTS assay for identifying genotoxic compounds that show differential cytotoxicity against isogenic chicken DT40 cell lines with known DNA damage response pathways - Rad54/Ku70 mutant cell line (AID 743015); further: potency means the concentration at half of the fitted maximal effect; nearly all actives have a fitted effect of over 60% in size
# [17] = qHTS assay to identify small molecule antagonists of the androgen receptor (AR) signaling pathway - cell viability counter screen (AID 743033; further: nearly all actives have a fitted effect of over 45% in size; further: potency means the concentration at half of the fitted maximal effect)
# [18] = qHTS assay to identify small molecule antagonists of the androgen receptor (AR) signaling pathway using the MDA cell line - cell viability counter screen (AID 743041; further: nearly all actives have a fitted effect of over 45% in size)
# In short: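 qHTS viability read-out; MDA-kb2 AR-luc; R1881-stimulated; 16 h exposure at 37C, 0% CO2; CellTiter-Fluor, 30 min; fluorescence intensity.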
# [19] = qHTS assay to identify small molecule antagonists of the thyroid receptor (TR) signaling pathway - cell viability counter screen (AID 743064); further: nearly all actives have a fitted effect of over 50% in size; further: potency means the concentration at half of the fitted maximal effect
# In short: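 Counter screen for cytotoxicity: compound plus T3 (1 nM final) on GH3.TRE-Luc cells, 23.5 h at 37 °C, then fluorescence viability readout with CellTiter-Fluor.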
# [20] = tested on: thyroid hormone receptor (rat, GH3 cells); experiment: qHTS assay to identify small molecule agonists of the thyroid receptor (TR) signaling pathway (AID 743066; calls by dose curve)
# [21] = qHTS assay to identify small molecule antagonists of the estrogen receptor alpha (ER-alpha) signaling pathway - cell viability counter screen (AID 743074; calls by dose curve;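 further: HEK293 cells carrying ER-alpha-UAS-bla reporter stimulated with 17beta-estradiol; nearly all actives have a fitted effect of over 45% in size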; further: potency means the concentration at half of the fitted maximal effect)
# [22] = molecular target: Estrogen receptor (Homo sapiens) (UniProt P03372); experiment: qHTS assay to identify small molecule agonists of the estrogen receptor alpha (ER-alpha) signaling pathway (AID 743075; calls by dose curve;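 further: HEK293 GripTite cells with ER-alpha and UAS-driven beta-lactamase reporter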; further: potency means the concentration at half of the fitted maximal effect)
# [23] = molecular target: Estrogen receptor (Homo sapiens) (UniProt P03372); experiment: qHTS assay to identify small molecule agonists of the estrogen receptor alpha (ER-alpha) signaling pathway using the BG1 cell line (AID 743079); further: potency means the concentration at half of the fitted maximal effect; nearly all actives have a fitted effect of over 20% in size
# [24] = qHTS assay to identify small molecule antagonists of the estrogen receptor alpha (ER-alpha) signaling pathway using the BG1 cell line - cell viability counter screen (AID 743081);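 further: compound given together with 17beta-estradiol as the ER stimulus; series mostly up to about 70 µM; nearly all actives have a fitted effect of over 45% in size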
# Aromatase (Homo sapiens) = Aromatase (Homo sapiens) (UniProt P11511); experiment: qHTS assay to identify aromatase inhibitors (AID 743083); further: series mostly up to about 70 µM; nearly all actives have a fitted effect of over 55% in size
# [25] = qHTS assay to identify aromatase inhibitors - cell viability counter screen (AID 743084);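 further: cells stimulated with testosterone during compound exposure; nearly all actives have a fitted effect of over 55% in size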
# [26] = molecular target: Aryl hydrocarbon receptor (Homo sapiens) (UniProt P35869); experiment: qHTS assay to identify small molecule that activate the aryl hydrocarbon receptor (AhR) signaling pathway (AID 743085);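 further: HG2L7.5c1 human HepG2 liver cells with stably integrated DRE-driven firefly reporter; series mostly up to about 70 µM; nearly all actives have a fitted effect of over 15% in size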
# In short: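 Measured in HG2L7.5c1 cells: CellTiter-Fluor signal (30 min incubation, 37C) for viability, then luciferase luminescence (30 min, room temperature). Compound contact time was 24 h at 37C, following a 5 h pre-incubation.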
# [27] = qHTS assay to identify small molecule that activate the aryl hydrocarbon receptor (AhR) signaling pathway - cell viability counter screen (AID 743086); further: nearly all actives have a fitted effect of over 45% in size; further: potency means the concentration at half of the fitted maximal effect
# In short: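 HepG2-AhR-luc (HG2L7.5c1) cells, 4000/well, were preincubated 5 h at 37C, exposed to compound in qHTS format for 24 hr at 37C, then given CellTiter-Fluor for 30 min; viability was read as fluorescence in the reporter wells.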
# [28] = molecular target: Peroxisome proliferator-activated receptor gamma (Homo sapiens) (UniProt P37231); experiment: qHTS assay to identify small molecule agonists of the peroxisome proliferator-activated receptor gamma (PPARg) signaling pathway (AID 743094; active means well fitted activation curve with a large enough effect in the signal ratio in the repeat runs, not every such curve was filed as active; inconclusive means weak or mixed curves, or effect the other way; inactive means no such curve, though single readings can be large or run the other way; the % refers to the signal ratio)
# In short: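 Reporter activation was scored by fluorescence of cleaved LiveBLAzer B/G substrate (1 h, room temperature) in PPARg-bla HEK293H cells previously treated 17 h at 37C with DMSO-dissolved compounds.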
# [29] = qHTS assay for small molecule agonists of the p53 signaling pathway - cell viability (AID 651633; calls by dose curve; further: nearly all actives have a fitted effect of over 30% in size; further: potency means the concentration at half of the fitted maximal effect)
# In short: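 p53RE-bla cells, seeded at 4,000 per well and rested 5 h at 37 C/5% CO2, received compounds in DMSO for 16 h at 37 C. CellTiter-Glo was then added, and luminescence was read after 30 min at room temperature to gauge cytotoxicity.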
# [30] = qHTS assay for small molecule disruptors of the mitochondrial membrane potential - cell viability (AID 720634; calls by dose curve;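 further: human HepG2 liver cancer cells; series mostly up to about 83 µM; nearly all actives have a fitted effect of over 20% in size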)
# In short: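 ATP-based luminescent viability readout (CellTiter-Glo, 30 min, room temperature) in HepG2 cells multiplexed with the m-MPI membrane potential dye; compound exposure lasted 1 hr at 37 C.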
# [31] = qHTS assay to identify small molecule antagonists of the glucocorticoid receptor (GR) signaling pathway - cell viability counter screen (AID 720693); further: nearly all actives have a fitted effect of over 55% in size; further: potency means the concentration at half of the fitted maximal effect
# [32] = molecular target: Androgen receptor (Homo sapiens) (UniProt P10275); experiment: qHTS assay to identify small molecule antagonists of the androgen receptor (AR) signaling pathway (AID 743035; active means well fitted inhibition curve with a large enough effect in the signal ratio in the repeat runs, not every such curve was filed as active; inconclusive means weak or mixed curves, or effect the other way; inactive means no such curve, though single readings can be large or run the other way; the % refers to the signal ratio; further: potency means the concentration at half of the fitted maximal effect)
# In short: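 Quantitative HTS of the Tox21 10K library used HEK293 AR-UAS-bla cells stimulated with R1881 alongside compound for 16 h at 37C, followed by beta-lactamase FRET detection (LiveBLAzer B/G, 2 h, RT).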
# [33] = molecular target: Androgen receptor (Homo sapiens) (UniProt P10275); experiment: qHTS assay to identify small molecule agonists of the androgen receptor (AR) signaling pathway (AID 743036; active means well fitted activation curve with a large enough effect in the signal ratio in the repeat runs, with a control signal flat, not every such curve was filed as active; inconclusive means weak or mixed curves, or effect the other way; inactive means no such curve, though single readings can be large or run the other way; the % refers to the signal ratio)
# In short: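 In this Tox21 qHTS, 2,000 HEK293 AR-bla cells per well were incubated with compounds for 16 h at 37C and 5% CO2. Fluorescence intensity was recorded 2 h after adding LiveBLAzer B/G FRET substrate at room temperature.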
# [34] = molecular target: Androgen receptor (Homo sapiens) (UniProt P10275); experiment: qHTS assay to identify small molecule agonists of the androgen receptor (AR) signaling pathway using the MDA cell line (AID 743040; further: nearly all actives have a fitted effect of over 20% in size)
# In short: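 Agonist activity is measured as luciferase luminescence in human MDA-kb2 cells whose MMTV reporter responds to both AR and GR. Compounds in DMSO incubate 16 h at 37C, 0% CO2, and ONE-Glo is read after 30 min.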
# [35] = qHTS assay to identify small molecule antagonists of the thyroid receptor (TR) signaling pathway (AID 743065); further: nearly all actives have a fitted effect of over 55% in size; further: potency means the concentration at half of the fitted maximal effect
# In short: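 GH3.TRE-Luc rat pituitary cells carrying two TR response elements driving luciferase were plated for 4 h, given compound plus 1 nM T3 (final), and incubated 23.5 h at 37 C. ONE-Glo luminescence measured reporter inhibition; CellTiter-Fluor fluorescence tracked cytotoxicity.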
# [36] = molecular target: Acetylcholinesterase (Homo sapiens) (UniProt P22303); experiment: Acetylcholinesterase (AChE) small molecule antagonists: enzyme-based qHTS assay with human liver microsomes (AID 1347399; calls by dose curve; further: nearly all actives have a fitted effect of over 60% in size); details: Potency: qHTS inhibition; outcome: qHTS inhibition
# In short: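 Recombinant human AChE (50 mU/mL in the enzyme mix) and human liver microsomes (0.25 mg/mL final) were preincubated with compound and NADPH (0.25 mg/mL final) for 30 min at 37 C. Acetylthiocholine/DTNB was then added; thiocholine was read colorimetrically after 10 min at room temperature.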
# [37] = qHTS assay for small molecule disruptors of the mitochondrial membrane potential (AID 720635)
# In short: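 HepG2 cells (2,000/well) attached overnight at 37C, then took compound for 1 hr at 37C, 5% CO2. Mito-MPS dye was added for 30 min; fluorescence was read at 490/535 nm (monomers) and 540/590 nm (aggregates).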
# Chain of Glucocorticoid receptor (Homo sapiens) (P04150 whole entry, looked up): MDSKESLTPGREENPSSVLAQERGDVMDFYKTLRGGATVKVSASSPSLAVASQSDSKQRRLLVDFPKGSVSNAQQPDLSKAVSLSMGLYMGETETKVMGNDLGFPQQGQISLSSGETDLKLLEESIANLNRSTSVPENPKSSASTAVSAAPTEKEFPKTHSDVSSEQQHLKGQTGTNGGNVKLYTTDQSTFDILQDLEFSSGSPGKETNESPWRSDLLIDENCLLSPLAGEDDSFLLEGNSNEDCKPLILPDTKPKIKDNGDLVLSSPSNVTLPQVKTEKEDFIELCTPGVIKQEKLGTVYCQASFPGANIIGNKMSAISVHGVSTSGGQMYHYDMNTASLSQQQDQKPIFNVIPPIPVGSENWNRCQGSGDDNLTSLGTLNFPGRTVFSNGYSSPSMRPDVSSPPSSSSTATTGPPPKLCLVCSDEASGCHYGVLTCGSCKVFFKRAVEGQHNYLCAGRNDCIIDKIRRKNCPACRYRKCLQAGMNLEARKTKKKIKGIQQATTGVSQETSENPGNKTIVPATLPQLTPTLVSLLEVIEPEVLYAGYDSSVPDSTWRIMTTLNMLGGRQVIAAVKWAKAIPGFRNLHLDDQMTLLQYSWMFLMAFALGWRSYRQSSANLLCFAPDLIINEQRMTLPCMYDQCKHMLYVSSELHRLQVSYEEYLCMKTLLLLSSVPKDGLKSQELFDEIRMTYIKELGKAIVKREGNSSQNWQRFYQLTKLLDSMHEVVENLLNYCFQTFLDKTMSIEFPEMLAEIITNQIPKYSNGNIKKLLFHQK
# Chain of Androgen receptor (Homo sapiens) (P10275 whole entry, looked up): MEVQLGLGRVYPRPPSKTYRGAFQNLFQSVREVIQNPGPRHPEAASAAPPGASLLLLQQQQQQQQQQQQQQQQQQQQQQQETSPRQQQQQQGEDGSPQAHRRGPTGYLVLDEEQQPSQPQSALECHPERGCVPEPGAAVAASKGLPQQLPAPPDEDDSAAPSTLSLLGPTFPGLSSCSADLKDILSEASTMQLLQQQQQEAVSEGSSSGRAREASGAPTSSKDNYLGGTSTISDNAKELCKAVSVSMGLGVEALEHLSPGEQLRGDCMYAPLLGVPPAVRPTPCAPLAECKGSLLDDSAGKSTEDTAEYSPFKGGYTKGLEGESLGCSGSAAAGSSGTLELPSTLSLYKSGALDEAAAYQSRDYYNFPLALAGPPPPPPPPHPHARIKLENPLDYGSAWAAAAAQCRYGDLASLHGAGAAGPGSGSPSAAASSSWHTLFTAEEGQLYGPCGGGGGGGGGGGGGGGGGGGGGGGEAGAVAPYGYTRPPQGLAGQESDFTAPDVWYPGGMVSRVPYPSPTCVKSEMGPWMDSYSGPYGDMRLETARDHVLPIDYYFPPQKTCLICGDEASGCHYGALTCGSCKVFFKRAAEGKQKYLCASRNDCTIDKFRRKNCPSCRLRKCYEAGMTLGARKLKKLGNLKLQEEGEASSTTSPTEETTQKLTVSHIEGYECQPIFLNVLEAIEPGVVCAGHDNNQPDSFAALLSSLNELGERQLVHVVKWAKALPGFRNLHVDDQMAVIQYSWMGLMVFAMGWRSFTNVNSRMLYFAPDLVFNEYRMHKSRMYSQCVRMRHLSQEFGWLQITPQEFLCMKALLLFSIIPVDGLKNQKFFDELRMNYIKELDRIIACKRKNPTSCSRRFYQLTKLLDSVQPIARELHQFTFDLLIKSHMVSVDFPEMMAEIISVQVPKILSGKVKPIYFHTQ
# Chain of Estrogen receptor (Homo sapiens) (P03372 whole entry, looked up): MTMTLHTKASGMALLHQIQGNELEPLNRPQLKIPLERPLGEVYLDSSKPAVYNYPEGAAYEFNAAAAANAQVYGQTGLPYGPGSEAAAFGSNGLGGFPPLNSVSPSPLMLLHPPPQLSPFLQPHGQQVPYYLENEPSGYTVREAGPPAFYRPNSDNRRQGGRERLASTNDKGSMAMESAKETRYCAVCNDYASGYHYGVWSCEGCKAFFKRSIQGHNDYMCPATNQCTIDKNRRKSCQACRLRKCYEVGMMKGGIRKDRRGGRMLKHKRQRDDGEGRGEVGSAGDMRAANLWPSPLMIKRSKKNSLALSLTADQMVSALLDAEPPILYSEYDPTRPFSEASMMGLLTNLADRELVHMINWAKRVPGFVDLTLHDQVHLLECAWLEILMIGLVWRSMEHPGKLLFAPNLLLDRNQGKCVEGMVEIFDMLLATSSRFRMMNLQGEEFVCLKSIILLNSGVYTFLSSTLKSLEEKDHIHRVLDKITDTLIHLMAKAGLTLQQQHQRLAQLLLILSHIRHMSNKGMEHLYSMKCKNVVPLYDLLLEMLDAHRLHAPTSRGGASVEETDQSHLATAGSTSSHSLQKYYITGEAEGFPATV
# Chain of Peroxisome proliferator-activated receptor gamma (Homo sapiens) (P37231 whole entry, looked up): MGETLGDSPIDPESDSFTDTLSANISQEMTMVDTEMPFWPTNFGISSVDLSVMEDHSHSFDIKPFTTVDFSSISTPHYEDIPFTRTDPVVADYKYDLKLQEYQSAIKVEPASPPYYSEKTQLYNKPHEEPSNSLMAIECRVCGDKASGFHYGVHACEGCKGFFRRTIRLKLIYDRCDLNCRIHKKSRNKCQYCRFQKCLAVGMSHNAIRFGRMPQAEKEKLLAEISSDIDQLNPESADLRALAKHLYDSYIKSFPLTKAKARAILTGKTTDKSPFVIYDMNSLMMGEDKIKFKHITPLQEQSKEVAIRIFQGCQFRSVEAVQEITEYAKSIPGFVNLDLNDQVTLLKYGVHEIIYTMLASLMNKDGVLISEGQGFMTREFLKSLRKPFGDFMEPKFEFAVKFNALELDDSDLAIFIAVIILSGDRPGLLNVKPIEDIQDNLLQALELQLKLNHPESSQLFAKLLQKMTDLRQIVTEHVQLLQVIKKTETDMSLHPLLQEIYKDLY
# Chain of Aryl hydrocarbon receptor (Homo sapiens) (P35869 whole entry, looked up): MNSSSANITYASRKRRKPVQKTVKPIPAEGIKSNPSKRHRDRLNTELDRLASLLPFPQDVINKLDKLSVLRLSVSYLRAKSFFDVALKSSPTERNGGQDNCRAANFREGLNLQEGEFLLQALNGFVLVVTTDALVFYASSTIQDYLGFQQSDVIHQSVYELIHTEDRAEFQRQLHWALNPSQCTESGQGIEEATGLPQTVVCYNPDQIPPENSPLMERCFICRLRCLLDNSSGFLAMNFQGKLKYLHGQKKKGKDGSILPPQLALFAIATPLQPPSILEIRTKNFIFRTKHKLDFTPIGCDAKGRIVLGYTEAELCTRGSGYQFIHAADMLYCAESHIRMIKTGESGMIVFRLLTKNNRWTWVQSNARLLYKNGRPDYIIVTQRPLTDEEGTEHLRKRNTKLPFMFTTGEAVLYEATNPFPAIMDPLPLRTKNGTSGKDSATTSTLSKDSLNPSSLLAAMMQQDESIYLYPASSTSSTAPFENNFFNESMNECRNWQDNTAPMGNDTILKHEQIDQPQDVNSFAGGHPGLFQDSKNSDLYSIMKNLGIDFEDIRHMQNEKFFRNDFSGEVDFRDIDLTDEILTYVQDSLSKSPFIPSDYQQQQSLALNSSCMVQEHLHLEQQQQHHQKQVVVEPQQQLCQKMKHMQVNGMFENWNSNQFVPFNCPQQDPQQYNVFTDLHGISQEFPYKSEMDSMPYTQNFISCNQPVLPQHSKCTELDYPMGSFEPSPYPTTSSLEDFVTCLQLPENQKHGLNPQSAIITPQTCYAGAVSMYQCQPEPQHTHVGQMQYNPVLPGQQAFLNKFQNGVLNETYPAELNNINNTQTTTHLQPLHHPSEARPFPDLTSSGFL
# Chain of Aromatase (Homo sapiens) (P11511 whole entry, looked up): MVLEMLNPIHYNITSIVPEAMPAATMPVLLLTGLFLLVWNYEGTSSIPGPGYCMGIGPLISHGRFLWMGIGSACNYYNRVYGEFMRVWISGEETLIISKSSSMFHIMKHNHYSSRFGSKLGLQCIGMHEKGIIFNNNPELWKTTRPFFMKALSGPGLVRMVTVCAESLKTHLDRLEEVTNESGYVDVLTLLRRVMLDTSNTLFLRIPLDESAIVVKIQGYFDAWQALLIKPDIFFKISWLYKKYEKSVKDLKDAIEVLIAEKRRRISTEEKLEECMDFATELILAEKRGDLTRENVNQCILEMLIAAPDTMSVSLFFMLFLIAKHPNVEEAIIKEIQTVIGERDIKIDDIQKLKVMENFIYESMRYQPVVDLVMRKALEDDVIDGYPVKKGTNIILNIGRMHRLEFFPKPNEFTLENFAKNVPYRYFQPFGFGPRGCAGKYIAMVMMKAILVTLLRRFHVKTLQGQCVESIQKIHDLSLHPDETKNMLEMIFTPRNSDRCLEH
# Chain of Acetylcholinesterase (Homo sapiens) (P22303 whole entry, looked up): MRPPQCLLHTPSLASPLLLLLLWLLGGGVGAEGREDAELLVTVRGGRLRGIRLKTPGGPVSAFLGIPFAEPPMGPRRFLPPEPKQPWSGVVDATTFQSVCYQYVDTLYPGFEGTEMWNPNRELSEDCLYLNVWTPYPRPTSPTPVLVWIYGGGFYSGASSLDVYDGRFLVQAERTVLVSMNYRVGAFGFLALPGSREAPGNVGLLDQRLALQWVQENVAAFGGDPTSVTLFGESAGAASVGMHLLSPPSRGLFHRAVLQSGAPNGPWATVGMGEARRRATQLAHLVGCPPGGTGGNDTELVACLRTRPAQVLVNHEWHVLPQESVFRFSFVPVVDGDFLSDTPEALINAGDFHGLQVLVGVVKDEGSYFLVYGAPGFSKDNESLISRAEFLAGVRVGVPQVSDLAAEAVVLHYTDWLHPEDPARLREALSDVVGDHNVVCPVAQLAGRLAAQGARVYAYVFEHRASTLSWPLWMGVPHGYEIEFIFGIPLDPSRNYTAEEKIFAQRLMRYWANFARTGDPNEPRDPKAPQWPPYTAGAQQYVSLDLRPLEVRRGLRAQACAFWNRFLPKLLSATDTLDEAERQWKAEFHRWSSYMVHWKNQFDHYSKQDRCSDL
smiles,measurement,setting,value
C[C@]12CC[C@H]3[C@@H](CCC4=CC(=O)CC[C@@]43C)[C@@H]1CC[C@@H]2OC(=O)CCc1ccccc1,outcome,[1],inactive
same,Potency,[2],inactive
same,outcome,[3],inactive
same,outcome,[4],inactive
same,outcome,[5],inactive
same,outcome,[6],inactive
same,outcome,[7],inactive
same,outcome,[8],inactive
same,outcome,[9],inactive
same,outcome,[10],inactive
same,outcome,[11],inactive
same,outcome,[12],inactive
same,outcome,[13],inactive
same,outcome,[14],inactive
same,Potency,[15],6.16 µM (active)
same,Potency,[16],8.63 µM (active)
same,Potency,[17],inactive
same,outcome,[18],inactive
same,Potency,[19],inactive
same,outcome,[20],inactive
same,Potency,[21],inactive
same,Potency,[22],3.89 µM [inconclusive] (active)
same,Potency,[23],0.0306 µM (active)
same,Potency,[24],inactive
same,Potency,Aromatase (Homo sapiens),inactive
same,outcome,[25],inactive
same,outcome,[26],inactive
same,Potency,[27],inactive
same,outcome,[28],inactive
CN1C2CCC1CC(OC(c1ccccc1)c1ccc(Cl)cc1)C2 (stereo not given),outcome,[1],inactive
same,Potency,[29],29.8 µM (active)
same,Potency,[2],26.6 µM (active)
same,outcome,[30],inactive
same,outcome,[3],inactive
same,outcome,[4],inactive
same,outcome,[5],inactive
same,outcome,[6],inactive
same,outcome,[7],inactive
same,outcome,[8],inactive
same,outcome,[9],inactive
same,outcome,[10],inactive
same,outcome,[11],inactive
same,outcome,[12],inactive
same,outcome,[13],inactive
same,Potency,[15],21.3 µM (active)
same,Potency,[31],23.9 µM (active)
same,Potency,[16],4.22 µM (active)
same,Potency,[17],15.1 µM (active)
same,Potency,[32],21.3 µM (active)
same,outcome,[33],inactive
same,outcome,[34],inactive
same,Potency,[19],4.73 µM (active)
same,Potency,[35],5.96 µM (active)
same,Potency,[21],23.9 µM (active)
same,Potency,[22],inactive
same,Potency,[24],inactive
same,outcome,[26],inactive
same,Potency,[27],23.7 µM (active)
same,outcome,[28],inactive
C1CCc2nnnn2CC1,Potency,Aromatase (Homo sapiens),inactive
same,outcome,[26],inactive
N=C1N=C(N)c2cc3ccccc3cc21,Potency,[36],inactive
CN1CCN=C(c2ccccc2)c2cc(Cl)ccc21,outcome,[1],inactive
same,Potency,[29],inactive
same,Potency,[2],inactive
same,outcome,[30],inactive
same,Potency,[37],inactive
same,outcome,[3],inactive
same,outcome,[4],inactive
same,outcome,[5],inactive
same,outcome,[6],inactive
same,outcome,[7],inactive
same,outcome,[8],inactive
same,outcome,[9],inactive
same,outcome,[10],inactive
same,outcome,[11],inactive
same,outcome,[12],inactive
same,outcome,[13],inactive
same,outcome,[14],inactive
same,Potency,[31],inactive
same,Potency,[17],inactive
same,outcome,[18],inactive
same,Potency,[19],inactive
same,Potency,[35],inactive
same,outcome,[20],inactive
same,Potency,[24],inactive
same,Potency,Aromatase (Homo sapiens),inactive
same,outcome,[25],inactive
same,Potency,[27],inactive
same,outcome,[28],inactive
